“And” between values parts separate entries of the source, which are not always exact repeats. Equal values may be shown once. Inconclusive results are not listed. The source made the active and inactive calls. Rule for the calls, unless noted: active = hit-call score of the fitted dose curve at least 0.9, where 1 is the maximum; inconclusive = response in the unintended direction; inactive = score below 0.9.
What was measured:
[1] = molecular target: human Peroxisome Proliferator-activated Receptor alpha (PPARa), PPARA (gene 5465) (UniProt Q07869); experiment: ATG_PPARa_TRANS: Attagene TRANS-FACTORIAL HepG2 Assay for human Peroxisome Proliferator-activated Receptor alpha (PPARa) (AID 2283001);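 for AC50: potency for gain of reporter signal over DMSO so agonist or activator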
human Peroxisome Proliferator-activated Receptor alpha (PPARa), PPARA (gene 5465), sequence (Q07869 whole entry, looked up, the tested form may be a part): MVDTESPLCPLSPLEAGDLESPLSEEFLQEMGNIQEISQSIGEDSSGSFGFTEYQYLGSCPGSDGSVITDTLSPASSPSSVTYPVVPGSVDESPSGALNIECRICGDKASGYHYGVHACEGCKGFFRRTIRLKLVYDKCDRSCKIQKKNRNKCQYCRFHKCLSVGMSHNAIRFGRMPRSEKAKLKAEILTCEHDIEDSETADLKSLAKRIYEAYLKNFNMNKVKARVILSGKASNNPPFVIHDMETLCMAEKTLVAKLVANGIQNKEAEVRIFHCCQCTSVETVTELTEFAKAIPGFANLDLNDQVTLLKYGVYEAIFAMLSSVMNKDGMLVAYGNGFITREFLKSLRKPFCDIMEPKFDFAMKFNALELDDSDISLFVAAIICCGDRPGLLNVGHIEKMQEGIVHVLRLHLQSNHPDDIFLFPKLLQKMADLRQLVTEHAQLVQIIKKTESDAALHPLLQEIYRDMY
Method in brief: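 Reporter transcripts from GAL4-UAS units in transfected HepG2 were quantified 24 h after dosing. Detection used reverse transcription, PCR, fluorescent primer extension and capillary electrophoresis, with DMSO as baseline.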

[2] = molecular target: human Peroxisome Proliferator-activated Receptor delta (PPARd), PPARD (gene 5467) (UniProt Q03181); experiment: ATG_PPARd_TRANS: Attagene TRANS-FACTORIAL HepG2 Assay for human Peroxisome Proliferator-activated Receptor delta (PPARd) (AID 2283002)
human Peroxisome Proliferator-activated Receptor delta (PPARd), PPARD (gene 5467), sequence (Q03181 whole entry, looked up, the tested form may be a part): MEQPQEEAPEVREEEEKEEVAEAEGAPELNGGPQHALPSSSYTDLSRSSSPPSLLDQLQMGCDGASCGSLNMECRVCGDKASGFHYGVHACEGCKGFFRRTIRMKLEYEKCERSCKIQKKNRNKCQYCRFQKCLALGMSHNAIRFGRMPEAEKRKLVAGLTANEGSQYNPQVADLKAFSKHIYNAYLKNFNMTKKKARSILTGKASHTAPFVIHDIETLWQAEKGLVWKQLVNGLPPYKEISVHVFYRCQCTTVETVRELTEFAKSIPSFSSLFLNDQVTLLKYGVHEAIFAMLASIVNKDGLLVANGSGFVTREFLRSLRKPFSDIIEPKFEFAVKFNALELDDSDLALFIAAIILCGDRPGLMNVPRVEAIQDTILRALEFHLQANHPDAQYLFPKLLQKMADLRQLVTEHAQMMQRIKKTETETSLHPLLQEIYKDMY
Method in brief: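 Read-out is induced reporter mRNA, quantified by RT-PCR with fluorescent labelling and capillary electrophoresis after 24 h dosing. Cells are HepG2 transiently carrying multiple GAL4-UAS reporter units driven by exogenous NR-GAL4 chimeras; DMSO serves as baseline.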

[3] = molecular target: human Retinoic Acid Receptor beta (RARb), RARB (gene 5915) (UniProt P10826); experiment: ATG_RARb_TRANS: Attagene TRANS-FACTORIAL HepG2 Assay for human Retinoic Acid Receptor beta (AID 2283004)
human Retinoic Acid Receptor beta (RARb), RARB (gene 5915), sequence (P10826 whole entry, looked up, the tested form may be a part): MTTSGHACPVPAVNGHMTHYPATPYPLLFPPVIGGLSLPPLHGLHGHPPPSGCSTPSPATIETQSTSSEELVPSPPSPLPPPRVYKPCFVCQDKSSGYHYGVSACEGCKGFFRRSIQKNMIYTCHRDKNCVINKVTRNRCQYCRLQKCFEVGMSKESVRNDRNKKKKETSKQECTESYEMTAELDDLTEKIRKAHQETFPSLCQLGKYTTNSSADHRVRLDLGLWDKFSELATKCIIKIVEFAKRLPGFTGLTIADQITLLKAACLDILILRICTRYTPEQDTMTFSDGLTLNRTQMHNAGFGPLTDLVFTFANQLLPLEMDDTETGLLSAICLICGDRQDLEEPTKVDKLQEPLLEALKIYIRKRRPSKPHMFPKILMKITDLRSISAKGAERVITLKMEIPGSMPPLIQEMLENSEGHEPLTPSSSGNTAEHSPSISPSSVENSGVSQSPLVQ
Method in brief: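 Induction of reporter mRNA from a chimeric RARb-Gal4 construct was measured by RT-PCR, FAM labelling, HpaI digestion and capillary electrophoresis. Measurements followed 24 h compound treatment of transiently transfected human HepG2 liver cells, with DMSO as baseline.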

[4] = molecular target: Retinoic acid receptor alpha (Homo sapiens) (UniProt P10276); experiment: ATG_RARa_TRANS: Attagene TRANS-FACTORIAL HepG2 Assay for human Retinoic Acid Receptor alpha (RARa) (AID 2283005)
Retinoic acid receptor alpha (Homo sapiens), sequence (P10276 whole entry, looked up, the tested form may be a part): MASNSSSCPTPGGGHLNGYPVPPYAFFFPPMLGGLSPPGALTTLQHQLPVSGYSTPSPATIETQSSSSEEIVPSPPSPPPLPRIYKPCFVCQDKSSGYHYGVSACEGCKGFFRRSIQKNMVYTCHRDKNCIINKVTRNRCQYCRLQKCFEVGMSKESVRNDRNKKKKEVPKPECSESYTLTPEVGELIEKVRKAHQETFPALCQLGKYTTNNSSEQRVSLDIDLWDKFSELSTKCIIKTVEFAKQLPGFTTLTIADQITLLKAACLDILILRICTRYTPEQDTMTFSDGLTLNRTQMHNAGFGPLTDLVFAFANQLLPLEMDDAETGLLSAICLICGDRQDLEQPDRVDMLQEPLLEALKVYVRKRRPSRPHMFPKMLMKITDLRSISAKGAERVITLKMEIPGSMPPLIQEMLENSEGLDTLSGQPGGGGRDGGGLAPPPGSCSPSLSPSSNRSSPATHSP
Method in brief: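 Reporter transcripts, measured by RT-PCR with fluorescent labeling and capillary electrophoresis after 24 h dosing, reflect activity of an exogenous human RARa–GAL4 fusion in transiently transfected HepG2. Fitted for increase relative to DMSO.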

[5] = molecular target: Peroxisome proliferator-activated receptor gamma (Homo sapiens) (UniProt P37231); experiment: ATG_PPARg_TRANS: Attagene TRANS-FACTORIAL HepG2 Assay for human Peroxisome Proliferator-activated Receptor-gamma (PPARg) (AID 2283007)
Peroxisome proliferator-activated receptor gamma (Homo sapiens), sequence (P37231 whole entry, looked up, the tested form may be a part): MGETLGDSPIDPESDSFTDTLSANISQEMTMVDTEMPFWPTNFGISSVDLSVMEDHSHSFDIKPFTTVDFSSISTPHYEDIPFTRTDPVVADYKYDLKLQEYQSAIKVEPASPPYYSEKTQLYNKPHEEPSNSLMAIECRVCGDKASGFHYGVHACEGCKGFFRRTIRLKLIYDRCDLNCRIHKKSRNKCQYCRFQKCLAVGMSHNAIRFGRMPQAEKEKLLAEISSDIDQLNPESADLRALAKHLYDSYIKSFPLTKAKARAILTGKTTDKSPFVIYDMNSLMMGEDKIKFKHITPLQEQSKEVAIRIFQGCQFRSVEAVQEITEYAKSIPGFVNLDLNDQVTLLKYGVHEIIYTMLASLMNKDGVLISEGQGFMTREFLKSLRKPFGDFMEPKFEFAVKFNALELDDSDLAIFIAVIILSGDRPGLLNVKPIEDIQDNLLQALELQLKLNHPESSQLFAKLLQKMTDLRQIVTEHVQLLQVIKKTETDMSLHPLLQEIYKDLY
Method in brief: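 Endpoint reflects upward reporter mRNA change versus DMSO controls. Setup: transiently transfected HepG2, GAL4-UAS reporters driven by chimeric NR-Gal4, 24 h incubation, RT-PCR with capillary electrophoresis read-out.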

[6] = molecular target: human Retinoic Acid Receptor gamma (RARg), RARG (gene 5916) (UniProt P13631); experiment: ATG_RARg_TRANS: Attagene TRANS-FACTORIAL HepG2 Assay for human Retinoic Acid Receptor gamma (RARg) (AID 2283009)
human Retinoic Acid Receptor gamma (RARg), RARG (gene 5916), sequence (P13631 whole entry, looked up, the tested form may be a part): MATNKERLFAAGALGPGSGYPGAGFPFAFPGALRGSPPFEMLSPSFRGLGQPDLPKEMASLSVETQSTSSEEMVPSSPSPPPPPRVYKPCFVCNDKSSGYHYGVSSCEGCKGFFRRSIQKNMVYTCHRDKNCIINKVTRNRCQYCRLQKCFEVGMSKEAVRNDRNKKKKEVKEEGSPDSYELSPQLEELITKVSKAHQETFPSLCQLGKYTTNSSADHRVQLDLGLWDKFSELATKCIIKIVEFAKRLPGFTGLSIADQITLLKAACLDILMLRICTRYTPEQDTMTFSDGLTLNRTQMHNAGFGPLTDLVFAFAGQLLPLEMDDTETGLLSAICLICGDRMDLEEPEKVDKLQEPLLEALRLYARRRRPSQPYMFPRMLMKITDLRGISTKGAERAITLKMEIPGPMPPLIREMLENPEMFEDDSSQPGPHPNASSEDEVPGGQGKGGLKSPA
Method in brief: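 HepG2, RARg-GAL4 TRANS system, 24 h exposure; reporter mRNA by RT-PCR + CE fluorescence; increase over DMSO.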

[7] = molecular target: human RAR-related Orphan Receptor gamma (RORg), RORC (gene 6097) (UniProt P51449); experiment: ATG_RORg_TRANS: Attagene TRANS-FACTORIAL HepG2 Assay for human RAR-related Orphan Receptor gamma (RORg) (AID 2283011)
human RAR-related Orphan Receptor gamma (RORg), RORC (gene 6097), sequence (P51449 whole entry, looked up, the tested form may be a part): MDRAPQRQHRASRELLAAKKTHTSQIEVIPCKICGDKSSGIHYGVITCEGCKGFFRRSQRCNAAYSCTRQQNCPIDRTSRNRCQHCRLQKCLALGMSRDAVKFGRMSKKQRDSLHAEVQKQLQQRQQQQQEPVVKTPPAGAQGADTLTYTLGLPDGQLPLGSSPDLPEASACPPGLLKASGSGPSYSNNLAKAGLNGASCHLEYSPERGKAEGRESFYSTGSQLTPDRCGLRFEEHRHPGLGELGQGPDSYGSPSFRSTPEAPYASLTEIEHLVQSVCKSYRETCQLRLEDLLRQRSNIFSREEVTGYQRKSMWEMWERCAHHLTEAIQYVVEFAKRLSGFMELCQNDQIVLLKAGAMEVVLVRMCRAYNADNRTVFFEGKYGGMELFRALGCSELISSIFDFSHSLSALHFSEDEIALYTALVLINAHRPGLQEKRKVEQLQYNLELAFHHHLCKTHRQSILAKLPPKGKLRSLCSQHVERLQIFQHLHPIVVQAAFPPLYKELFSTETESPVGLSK
Method in brief: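 Reporter transcripts from a transfected RORg-GAL4 chimera in HepG2 cells were quantified 24 h after dosing by RT-PCR, 6-FAM labelling, HpaI digestion and capillary electrophoresis; increases over DMSO baseline were fitted.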

[8] = molecular target: Retinoic acid receptor RXR-alpha (Homo sapiens) (UniProt P19793); experiment: ATG_RXRa_TRANS: Attagene TRANS-FACTORIAL HepG2 Assay for human Retinoid X Receptor alpha (RXRa) (AID 2283012)
Retinoic acid receptor RXR-alpha (Homo sapiens), sequence (P19793 whole entry, looked up, the tested form may be a part): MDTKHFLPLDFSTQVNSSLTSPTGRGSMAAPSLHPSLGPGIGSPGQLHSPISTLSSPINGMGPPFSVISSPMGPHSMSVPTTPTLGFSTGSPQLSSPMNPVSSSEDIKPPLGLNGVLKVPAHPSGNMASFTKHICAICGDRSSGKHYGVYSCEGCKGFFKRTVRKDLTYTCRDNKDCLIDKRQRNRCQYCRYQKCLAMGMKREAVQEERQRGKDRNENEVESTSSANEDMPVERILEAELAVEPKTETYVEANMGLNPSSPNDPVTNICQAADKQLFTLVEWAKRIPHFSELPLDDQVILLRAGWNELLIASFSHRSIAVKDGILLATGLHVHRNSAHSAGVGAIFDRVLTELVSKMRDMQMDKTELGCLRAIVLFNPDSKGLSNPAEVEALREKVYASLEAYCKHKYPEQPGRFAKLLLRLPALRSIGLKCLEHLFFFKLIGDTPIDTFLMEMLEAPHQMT
Method in brief: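 Cells (HepG2) carried transiently transfected GAL4-responsive reporter units. Following a 24 h chemical incubation, reporter mRNA induction was read via RT-PCR fragment analysis; DMSO served as negative control and baseline.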

[9] = molecular target: human Retinoid X Receptor beta (RXRb), RXRB (gene 6257) (UniProt P28702); experiment: ATG_RXRb_TRANS: Attagene TRANS-FACTORIAL HepG2 Assay for human Retinoid X Receptor beta (RXRb) (AID 2283013)
Method in brief: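 Multiplexed TRANS reporter assay in HepG2; 24 h dosing; reporter mRNA by RT-PCR/CE fluorescence; gain-of-signal relative to DMSO.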

[10] = molecular target: human Thyroid Receptor alpha (THRa1), THRA (gene 7067) (UniProt P10827); experiment: ATG_THRa1_TRANS: Attagene TRANS-FACTORIAL HepG2 Assay for human Thyroid Receptor alpha (THRa1) (AID 2283014)
human Thyroid Receptor alpha (THRa1), THRA (gene 7067), sequence (P10827 whole entry, looked up, the tested form may be a part): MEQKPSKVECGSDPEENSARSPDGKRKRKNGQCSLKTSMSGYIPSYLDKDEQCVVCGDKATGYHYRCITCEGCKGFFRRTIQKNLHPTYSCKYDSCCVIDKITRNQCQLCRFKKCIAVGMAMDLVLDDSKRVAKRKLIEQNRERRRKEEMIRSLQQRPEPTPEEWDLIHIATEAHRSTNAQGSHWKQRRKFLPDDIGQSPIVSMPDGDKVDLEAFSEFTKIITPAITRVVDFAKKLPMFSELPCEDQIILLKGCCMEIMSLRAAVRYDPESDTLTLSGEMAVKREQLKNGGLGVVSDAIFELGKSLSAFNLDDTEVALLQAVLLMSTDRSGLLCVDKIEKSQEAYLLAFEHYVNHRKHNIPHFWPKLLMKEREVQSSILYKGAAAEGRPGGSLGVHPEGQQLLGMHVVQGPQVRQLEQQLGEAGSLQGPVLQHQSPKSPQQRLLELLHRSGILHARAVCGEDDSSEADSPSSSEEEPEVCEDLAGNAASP
Method in brief: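 Transcripts from GAL4-UAS-driven reporters, measured after 24 h compound exposure by RT-PCR plus capillary electrophoresis of 6-FAM-labeled fragments, were fitted for gain of signal relative to DMSO. Cells: transiently transfected HepG2 expressing NR-Gal4 chimeras.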

[11] = molecular target: Nuclear receptor subfamily 1 group I member 2 (Homo sapiens) (UniProt O75469); experiment: ATG_PXR_TRANS: Attagene TRANS-FACTORIAL HepG2 Assay for human Pregnane X Receptor (PXR) (AID 2283008)
Method in brief: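 HepG2 cells transiently transfected with GAL4-UAS reporter units and PXR-Gal4 chimera, exposed 24 h. Reporter mRNA quantified by RT-PCR, fluorescent labelling, HpaI digestion and capillary electrophoresis; gain of signal vs DMSO.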

[12] = molecular target: human RAR-related Orphan Receptor beta (RORb), RORB (gene 6096) (UniProt Q92753); experiment: ATG_RORb_TRANS: Attagene TRANS-FACTORIAL HepG2 Assay for human RAR-related Orphan Receptor beta (RORb) (AID 2283010)
Method in brief: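 In this TRANS-format test, human HepG2 cells express chimeric NR-Gal4 fusion proteins driving GAL4-UAS reporters. After 24 h dosing, reporter transcripts are measured by fluorescent RT-PCR/capillary electrophoresis, with DMSO as negative control.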

[13] = read-out: Intercellular Adhesion Molecule 1 (ICAM1), ICAM1 (gene 3383); experiment: BSK_3C_ICAM1: BioMAP Diversity Plus: 3C Assay for Intercellular Adhesion Molecule 1 (ICAM1) Biomarker Activity (AID 2283003; active = hit-call score of the fitted dose curve at least 0.9, where 1 is the maximum; inactive = score below 0.9); settings: primary human endothelial cells (HUVEC); actives raise or lower the signal
Method in brief: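 Human vascular endothelial primary cells, 3C conditions, 24 h treatment. ICAM-1 by ELISA.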

[14] = BSK_3C_Proliferation: Cell Proliferation Assessment in the BioMAP Diversity Plus: 3C Assay (AID 2283006; active = hit-call score of the fitted dose curve at least 0.9, where 1 is the maximum; inactive = score below 0.9;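 for AC50: potency may reflect either rise or fall in cell number versus DMSO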); settings: primary human endothelial cells (HUVEC)
Method in brief: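 Proliferation of human vascular endothelial primary cells after 48 h dosing, quantified as SRB-stained protein at 560 nm relative to DMSO.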

[15] = read-out: E-selectin (Homo sapiens) (UniProt P16581); experiment: BSK_3C_Eselectin: BioMAP Diversity Plus: 3C Assay for Eselectin Biomarker Activity (AID 2283015; active = hit-call score of the fitted dose curve at least 0.9, where 1 is the maximum; inactive = score below 0.9); settings: primary human endothelial cells (HUVEC); actives raise or lower the signal
Method in brief: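 E-selectin ELISA readout, fitted bidirectionally relative to DMSO, taken 24 h post-dosing in HUVEC cultures of the 3C system. Overt cytotoxicity tracked with sulforhodamine B staining of parallel wells.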

[16] = read-out: Interleukin-1 alpha (IL1a), IL1A (gene 3552); experiment: BSK_BE3C_IL1a: BioMAP Diversity Plus: BE3C Assay for Interleukin-1 alpha (IL1a) Biomarker Activity (AID 2283016; active = hit-call score of the fitted dose curve at least 0.9, where 1 is the maximum; inactive = score below 0.9); settings: primary human bronchial epithelial cells; actives raise or lower the signal
Method in brief: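 Cultures of primary human bronchial epithelial cells receive test chemical. After 24 h, IL-1a is quantified by ELISA, while parallel wells are fixed in TCA and SRB-stained for total protein. Changes in either direction are fitted relative to DMSO.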

[17] = read-out: Monocyte Chemoattractant Protein-1 (MCP1), CCL2 (gene 6347); experiment: BSK_3C_MCP1: BioMAP Diversity Plus: 3C Assay for Monocyte Chemoattractant Protein-1 (MCP1) Biomarker Activity (AID 2283017; active = hit-call score of the fitted dose curve at least 0.9, where 1 is the maximum; inactive = score below 0.9); settings: primary human endothelial cells (HUVEC); actives raise or lower the signal
Method in brief: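 MCP-1 was measured by ELISA 24 h after dosing in primary HUVEC 3C cultures and fitted in both directions relative to DMSO; cytotoxicity was checked by SRB total-protein staining in parallel wells.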

[18] = read-out: Monocyte Chemoattractant Protein-1 (MCP1), CCL2 (gene 6347); experiment: BSK_4H_MCP1: BioMAP Diversity Plus: 4H Assay for Monocyte Chemoattractant Protein-1 (MCP1) Biomarker Activity (AID 2283018; active = hit-call score of the fitted dose curve at least 0.9, where 1 is the maximum; inactive = score below 0.9); settings: primary human endothelial cells (HUVEC); actives raise or lower the signal
Method in brief: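 Readout: MCP-1 ELISA on compound-treated HUVEC, sampled 24 h post-dosing. Baseline and negative control DMSO; bidirectional fit. Overt toxicity checked alongside by sulforhodamine B protein staining at time of biomarker measurement.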

[19] = read-out: Human Leukocyte Antigen - DR isotype (HLADR), HLA-DRA (gene 3122); experiment: BSK_3C_HLADR: BioMAP Diversity Plus: 3C Assay for Human Leukocyte Antigen - DR isotype (HLADR) Biomarker Activity (AID 2283019; active = hit-call score of the fitted dose curve at least 0.9, where 1 is the maximum; inactive = score below 0.9); settings: primary human endothelial cells (HUVEC); actives raise or lower the signal
Method in brief: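 Bidirectional fitting against DMSO was applied to the HLA-DR ELISA signal from human umbilical vein endothelial cells, 24 h post-dose. Cytotoxicity came from parallel SRB total-protein staining; 3C proliferation was counted by SRB at 48 h.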

Measured: AC50

E-selectin (Homo sapiens), sequence (P16581 whole entry, looked up): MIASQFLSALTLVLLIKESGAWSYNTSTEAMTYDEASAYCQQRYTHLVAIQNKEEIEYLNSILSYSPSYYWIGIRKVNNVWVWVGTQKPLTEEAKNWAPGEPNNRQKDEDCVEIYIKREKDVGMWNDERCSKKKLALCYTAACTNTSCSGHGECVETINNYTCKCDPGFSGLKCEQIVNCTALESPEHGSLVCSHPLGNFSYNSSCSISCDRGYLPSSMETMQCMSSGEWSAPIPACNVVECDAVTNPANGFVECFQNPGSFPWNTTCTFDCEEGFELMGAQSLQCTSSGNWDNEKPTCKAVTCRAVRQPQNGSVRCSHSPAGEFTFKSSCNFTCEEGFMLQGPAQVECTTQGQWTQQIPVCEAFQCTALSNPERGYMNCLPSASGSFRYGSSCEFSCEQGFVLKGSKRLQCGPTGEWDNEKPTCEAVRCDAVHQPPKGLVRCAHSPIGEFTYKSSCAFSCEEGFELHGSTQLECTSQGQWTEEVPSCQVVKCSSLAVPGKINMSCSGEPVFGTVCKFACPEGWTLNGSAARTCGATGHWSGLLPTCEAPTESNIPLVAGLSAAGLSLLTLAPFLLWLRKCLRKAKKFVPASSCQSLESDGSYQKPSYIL

CCCCCCCC/C=C\CCCCCCCC(=O)N(C)CC(=O)O
active: [1] 2.02 µM | [5] 5.36 µM
inactive: [2] | [3] | [4] | [6] | [7] | [8] | [9] | [10]

CC1=CCC(=O)O1
inactive: [1] | [2] | [3] | [4] | [5] | [9]

CCc1cccc(C)c1N(C(=O)C(=O)O)C(C)COC (configuration not stated)
inactive: [1] | [2] | [5] | [11] | [12] | [7] | [8] | [9]

C=CC(=O)OCC(F)(F)C(F)(F)C(F)(F)COC(=O)C=C
active: [13] 46.5 µM | [14] 8.32 µM and 9.46 µM | [5] 2.69 µM | [15] 19.4 µM and 32.1 µM | [16] 23.2 µM and 17.5 µM | [17] 39.6 µM and 30 µM | [18] 30 µM and 8.24 µM
inactive: [1] | [6] | [7] | [8] | [10]

CSc1ccc(Cl)cc1
inactive: [1] | [2] | [11] | [12] | [7] | [10]

CC(C)C(=O)OCc1ccccc1
inactive: [1] | [12] | [8]

Cc1ccc2c(c1)OCC(=O)CO2
inactive: [1] | [2] | [5] | [7]

CN1CN(C)CN(C)C1
inactive: [1] | [3] | [4] | [5] | [6] | [7] | [8]

FC(F)(F)C(F)(F)C(F)(F)CC1CO1 (configuration not stated)
inactive: [1] | [13] | [5] | [7] | [8] | [10] | [15] | [17] | [18]

CCOC(=O)CCC(C)=O
inactive: [1] | [2] | [11] | [9]

O=C(Cl)C(F)(F)C(F)(F)C(F)(F)C(F)(F)C(F)(F)C(F)(F)F
active: [1] 10.9 µM | [5] 71.1 µM
not listed: [2] | [7] | [8] | [10] | [12] | [14] | [19]
inactive: all other assays above

CCN(CC)c1ccc2c(c1)Oc1cc(N(CC)CC)ccc1C21OC(=O)c2ccccc21
inactive: [2] | [13] | [7] | [15] | [16] | [18]
active: [5] 17.6 µM | [11] 0.348 µM | [17] 10 µM | [19] 10 µM

O=C(O)CCC(F)(F)C(F)(F)C(F)(F)F
not listed: [2] | [3] | [4] | [6] | [7] | [10] | [11] | [19]
inactive: all other assays above
